Assay outcomes (PubChem BioAssay)
Giardia killer = Giardia lamblia killing; Giardia lamblia trophozoite viability; AID 540267; 340,000 tested, 0.15% active; activity change, % at 7.66 µM, hits read low; in the data active = activity change below about -80%; inconclusive = between about -30% and that limit;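 also: parasites exposed to compound for two days anaerobically before the ATP read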
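Giardia lamblia trophozoites (100 cells/well) were incubated with compounds for 48 h at 37 deg C under anaerobic conditions. Viability was read as ATP content by one-step luminescence after 15-30 min at room temperature.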
Coupling enz = counter-screen for Giardia aldolase inhibitors: coupling enzyme system; coupling enzyme system counterscreen, AmpLite Red fluorescence; activity change, negative = inhibition, % at 58.2 µM, hits read low; 290,000 tested, 0.67% active; AID 2472; in the data active = activity change below about -30%
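Counterscreen of the coupled detection system alone, without aldolase: glyceraldehyde-3-phosphate coupling enzymes plus AmpLite Red readout. Compounds at 57.5 uM final, 10 min RT preincubation, 20 min RT reaction, fluorescence 525/598 nm.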
Sfp PPTase inh = Sfp phosphopantetheinyl transferase inhibition | Biochemical Sfp PPTase activity, qHTS | AID 1490 | Potency, µM, inactives show largest response in the series, negative = inhibition, usual class: inhibitors | 310,000 tested, 3.5% active;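 also: the enzyme is Sfp with the accession as filed and its product quenches rhodamine fluorescence; potency is read from the fitted curve at half-maximal effect; 0% = enzyme reaction without inhibitor and -100% = no enzyme wells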
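Reaction rates are the 30-min fluorescence difference (ex 525, em 598 nm) in wells containing 15 nM Sfp, 5 uM rhodamine-CoA and 12.5 uM BHQ-2-YbbR at pH 7.6 with 10 mM MgCl2.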
ELG1 DNA repair = inhibitors of ELG1-dependent DNA repair in HEK293T cells; HEK293T ELG1-luciferase reporter, luminescence, 16 h; DNA damage induced by 5-fluorouridine; Potency, µM (top dose mostly 46.1 µM), without a hit: top-dose activity change, negative = inhibition, hits mostly inhibitors; 330,000 tested, 2.3% active; also: potency is read from the fitted curve at half-maximal effect; nearly all actives have a fitted effect of over 55% in size
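HEK293T cells expressing luciferase-tagged ELG1 (2,000/well) received 5-Fluorouridine plus compound or DMSO for 16 hr at 37 °C. Luciferase was read by ONE-Glo luminescence after 30 min at room temperature.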
* = called active by the depositor; ? = inconclusive; · = no result given. In the library only some 5.5% were active in any assay of this set; here they are far more common. Unless noted, calls follow the shape of the dose curve; as a rule, active = well fitted curve in the direction sought with a large enough effect; inconclusive = small, poorly fitted or top-dose-only effect, or another doubt; inactive = no such curve, though single readings can be large; an effect the other way counts as inactive or inconclusive. Unless noted, % is scaled to controls: 0 for no effect and ±100 for the full control effect.

SMILES	Giardia killer	Coupling enz	Sfp PPTase inh	ELG1 DNA repair
CCOC(=O)N1CCC(NC(=O)c2ccc3c(c2)N=C(C)c2ccccc2S3)CC1	?	8	18%	-13%
COc1ccc(-n2c(C)cc(/C=N/Nc3nnc(C)n3N)c2C)cc1	4	-28	32µM*	0%
C[n+]1cn(CC(O)COCc2ccccc2)c2ccccc21 (configuration not stated)	5	0	-13%	-3%
O=C(COC(=O)/C=C/c1ccc(S(=O)(=O)N2CCOCC2)cc1)Nc1ccc(F)c(F)c1F	-1	·	·	6%
CCCCN(C)CC(O)Cn1cc(/C=C/C(=O)c2cccs2)c2ccccc21 (configuration not stated)	1	-13	20µM*	17%
Cc1cc2[nH]c(=S)[nH]c2cc1C	13	-1	35µM*	?
c1ccc(N2CCN(c3nc(NCc4ccco4)c4ccccc4n3)CC2)cc1	10	-4	32µM*	?
N#CC1=C(SCC(=O)c2ccccc2)NC2=C(C(=O)CCC2)C1c1ccco1 (configuration not stated)	2	-11	32µM*	-13%
N#Cc1c(C(F)(F)F)cc(-c2ccc(F)cc2)[nH]c1=O	10	-3	-13%	18µM*
COc1cc2nc(CN3CCN(S(=O)(=O)c4ccccc4)CC3)[nH]c(=O)c2cc1OC	-2	·	·	?
CN(CC(=O)OCC(=O)NC1CCCC1)S(=O)(=O)c1ccc(Cl)cc1	-11	·	·	0%
CCN1C[C@@H]2[C@@H]3C(=O)N(C)C(=O)[C@@H]3[C@](Cc3ccccc3)(C1=O)N2C(=O)c1ccc(F)cc1	-14	·	·	·
C=CCN(CC(=O)Nc1cccnc1)S(=O)(=O)c1ccc(Cl)cc1	-11	·	·	-4%
Cc1ccc(C(=O)Oc2ccc(C(=O)COC(=O)C3CC(=O)N(Cc4ccco4)C3)cc2)cc1 (configuration not stated)	-7	-1	?	?
Cc1ccnc(NC(=O)c2cccc(NC(=O)CC3SC(N4CCCCC4)=NC3=O)c2)c1 (configuration not stated)	-9	·	·	?
COc1ccc(/C=N/Nc2cc(C)nc3ccc(OC)cc23)c(OC)c1	-1	-1	50µM*	?
CCN(CC)S(=O)(=O)c1ccc(N2CCOCC2)c(NC(=O)COc2ccccc2C)c1	3	·	·	5.8µM*
O=C1c2cccc(OCC(=O)N3CCCc4ccccc43)c2CCN1Cc1ccccc1	-1	1	?	?
CC[C@]1(C(=O)OC)[C@H]2C(=O)N(C)C(=O)[C@H]2[C@H]2CN=C(SCc3ccc(C(=O)OC)cc3)N21	1	·	·	1%
CCN(CC)CCCNC(=S)N(Cc1ccco1)Cc1cc2cc3c(cc2[nH]c1=O)OCCO3	·	0	79µM*	?
COc1cc(C(=O)Oc2ccc3c(OC)c4ccoc4nc3c2OC)cc(OC)c1OC	·	0	-16%	·
O=C(Nc1c2c(nn1-c1ccccc1)CS(=O)C2)c1ccco1 (configuration not stated)	-16	·	10%	13%
Cc1csc(NC(=O)c2cc3c(s2)-c2ccccc2OC3)n1	-10	0	?	?
CCN1C(=O)[C@H]2[C@H]3CN=C(SCC(=O)c4ccccc4)N3[C@@](CC)(C(=O)OC)[C@H]2C1=O	4	·	·	?
CC(C)(C)C1=CC(=O)C(N2CCOCC2)=CC1=O	-1	-58*	-16%	2%
SMILES	Giardia killer	Coupling enz	Sfp PPTase inh	ELG1 DNA repair
COc1cc(OC)nc(-n2ncc(Br)c(Br)c2=O)n1	15	-2	4%	4.6µM*
Oc1cccc2oc(=S)[nH]c12	-7	·	·	·
O=c1c2c3c(sc2nc2n1CCCCC2)CCCC3	6	2	32µM*	?
O=C(NN=C1CCCCCC1)c1cc2ccccc2cc1O	-10	0	1%	6%
O=C(NCCCN1CCCC1=O)c1cc(-c2ccc(F)cc2)nc2ccccc12	32	·	·	18µM*
COc1ccc(/C=N/Nc2nc3ccccc3[nH]2)cc1OC	5	1	22µM*	?
O=C(O)c1ccc(NC(=S)NC(=O)c2cccc(COc3ccccc3)c2)cc1	8	2	50µM*	23%
S=c1[nH]nc(Nc2cccc(Cl)c2)s1	-18	2	40µM*	?
COc1ccc2[nH]cc(C(O)CN3CCN(c4ccccc4)CC3)c2c1 (configuration not stated)	·	-2	0%	-21%
CCOc1cccc2sc(N(CCCN(C)C)C(=O)c3ccc(S(=O)(=O)N(C)Cc4ccccc4)cc3)nc12	-5	0	56µM*	2%
Cc1cccc(NC(=O)COC(=O)c2cccc3c2C(=O)c2ccccc2C3=O)c1C	0	-10	-6%	21µM*
